U2OS ROS induce: inducers of reactive oxygen species in cancer cells. U2OS ROS induction, H2DCF-DA fluorescence. ROS induction (% of piperlongumine), % at 10 µM. 46,000 tested, 2% active; in the data active = ROS induction above about 79%, passing the limit was not always enough;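 also: 0% = DMSO vehicle median and 100% = reference compound median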
Numbers without * were called inactive. The sample as a whole holds a higher share of hits than the screen did.

SMILES	U2OS ROS induce
C[C@@H]1CCCCO[C@@H](CN(C)S(=O)(=O)c2ccc(Cl)cc2)[C@@H](C)CN([C@H](C)CO)C(=O)c2cc(NS(=O)(=O)c3ccc(F)cc3)ccc2O1	117.8*
CCc1ccc(-c2cn3c4ccccc4nc3n2CCN2CCOCC2)cc1	88.6*
COC(=O)c1ccc(Cl)c(NC(=O)CN(c2ccccc2Br)S(C)(=O)=O)c1	13.1
O=C(CSc1nc2ccccc2s1)NO	-13.7
C[C@H](CO)N1C[C@H](C)[C@H](CN(C)Cc2ccc3c(c2)OCO3)Oc2ccc(NS(=O)(=O)c3ccc(F)cc3)cc2CC1=O	11.3
C[C@H]1CN([C@@H](C)CO)C(=O)c2cccc(NC(=O)c3ccc(-c4nccs4)cc3)c2O[C@H]1CN(C)Cc1ccc(C(=O)Nc2ccccc2N)cc1	28.2
Cc1cc(C(=O)Nc2cccc3c2O[C@@H](CN(C)Cc2ccccc2)[C@@H](C)CN([C@@H](C)CO)C3=O)n(C)n1	-5.3
COc1ccc(S(=O)(=O)N(C)C[C@@H]2Oc3ccc(NC(=O)CCN4CCOCC4)cc3C(=O)N([C@@H](C)CO)C[C@H]2C)cc1	-5.5
C[C@H](CO)N1C[C@H](C)[C@H](CN(C)Cc2ccc(C(=O)Nc3ccccc3N)cc2)Oc2c(NC(=O)Nc3ccc(F)cc3)cccc2C1=O	2.8
O=C(CSc1nc2ccccc2c(=O)n1-c1ccc(Cl)cc1)Nc1cccc(Cl)c1	-6.9
Cc1noc(C)c1S(=O)(=O)Nc1ccc2c(c1)C(=O)N([C@H](C)CO)C[C@H](C)[C@@H](CN(C)Cc1ccc(Cl)c(Cl)c1)O2	72.2
C[C@H]1CN([C@@H](C)CO)C(=O)Cc2cc(NS(=O)(=O)c3ccc(F)cc3)ccc2O[C@H]1CN(C)Cc1ccc2c(c1)OCO2	109.4*
C[C@H]1CN([C@@H](C)CO)C(=O)Cc2cc(N(C)C)ccc2O[C@@H]1CN(C)Cc1ccc(Oc2ccccc2)cc1	135.0*
C[C@@H]1CN([C@@H](C)CO)C(=O)c2cc(NC(=O)Cn3cnnn3)ccc2O[C@@H]1CN(C)C(=O)NC1CCCCC1	-2.8
CN(C)c1ccc(/C=C2/C(=O)Nc3ccccc32)cc1	9.2
O=c1c(-c2c(O)cc(O)c3c(=O)cc(-c4ccc(O)cc4)oc23)c(-c2ccc(O)cc2)oc2cc(O)cc(O)c12	0.0
C[C@@H]1CN([C@H](C)CO)C(=O)c2cccc(NC(=O)c3ccc(-c4nccs4)cc3)c2O[C@@H]1CN(C)Cc1ccc(-c2ccccc2)cc1	31.5
COc1cc(Cl)c(C)cc1NC(=O)CN(C)S(=O)(=O)c1ccc(Br)cc1	6.7
C[C@H](CO)N1C[C@H](C)[C@@H](CN(C)Cc2ccc(Oc3ccccc3)cc2)Oc2ccc(NC(=O)NC3CCCCC3)cc2C1=O	86.8*
C[C@@H]1CCCCO[C@H](CN(C)S(=O)(=O)c2ccc(F)cc2)[C@@H](C)CN([C@H](C)CO)C(=O)c2cc(NS(=O)(=O)c3ccccc3)ccc2O1	18.6
Cc1ccc(Cl)cc1NC(=O)CN(c1ccccc1F)S(C)(=O)=O	-9.2
C[C@H](CO)N1C[C@H](C)[C@H](CN(C)Cc2ccncc2)Oc2c(NC(=O)Nc3ccc(C(F)(F)F)cc3)cccc2C1=O	-6.2
CCN(CC)C(=O)Cn1ncc2c(C)n(Cc3ccccc3F)c(C)c2c1=O	-3.0
C[C@@H]1CCCCO[C@H](CN(C)S(=O)(=O)c2ccccc2)[C@@H](C)CN([C@H](C)CO)C(=O)c2cc(NC(=O)c3ccccc3)ccc2O1	19.0
Cc1noc(C)c1NC(=O)N(C)C[C@@H]1Oc2ccc(NC(=O)Nc3cccc4ccccc34)cc2C(=O)N([C@@H](C)CO)C[C@H]1C	-3.3
SMILES	U2OS ROS induce
O=C1O[C@H](c2ccccc2)[C@H](c2ccccc2)N2[C@H]1[C@@H](C(=O)Nc1nc3ccccc3s1)[C@]1(C(=O)Nc3ccc(C#CC4(O)CCCCCC4)cc31)[C@H]2c1ccc(OCCO)cc1	17.3
COc1ccc([Si](C)(C)[C@@H]2[C@@H](CCO)O[C@]3(C(=O)N(c4ccccc4)c4ccccc43)[C@H]2C)cc1	24.9
COc1cc(OC)c(NC(=O)CN(C)S(=O)(=O)c2ccc(C)cc2)cc1Cl	1.4
CCOC(=O)c1ccc(NC(=O)O[C@H]2[C@H](OC(=O)Nc3ccccc3)[C@@H](OC(=O)Nc3ccccc3)[C@@H](OC)O[C@@H]2CO)cc1	88.3*
CCn1cc(CCCC(=O)NCCc2ccc(Cl)cc2)c2ccccc21	-4.8
C[C@H](CO)N1C[C@H](C)[C@H](CN(C)C(=O)Nc2cccc3ccccc23)Oc2ccc(NC(=O)Nc3ccc(C(F)(F)F)cc3)cc2CC1=O	-6.5
Cc1ccc(Nc2nc(N)nc(CSCCO)n2)cc1	-2.9
O=S(=O)(CCN1CCN(C(c2ccccc2)c2ccccc2)CC1)c1ccc(Cl)cc1	1.5
C[C@@H]1CN([C@H](C)CO)C(=O)Cc2cc(NC(=O)CCN3CCOCC3)ccc2O[C@@H]1CN(C)C	125.6*
C[C@@H]1CCCCO[C@@H](CN(C)S(=O)(=O)c2ccc(Cl)cc2)[C@@H](C)CN([C@H](C)CO)C(=O)c2cc(NC(=O)c3ccccc3)ccc2O1	133.4*
COc1ccc(NC(=O)N(C)C[C@H]2Oc3c(cccc3N(C)C)C(=O)N([C@@H](C)CO)C[C@H]2C)cc1	-4.0
CCCc1nnc(N(Cc2ccc(Cl)cc2)C(=O)c2ccc(C)cc2)s1	13.1
C=C1C(=O)[C@@]23CCC4[C@](C)(C(=O)O)CCC[C@@]4(C)[C@@H]2CC[C@@H]1C3 (stereo not given in full)	-10.8
COc1ccc(S(=O)(=O)N(C)CC(=O)Nc2ccccc2OC)cc1Cl	-11.5
O=C(NO)c1cccc(C(=O)N/N=C/c2ccccc2)c1	-10.1
Cc1cc(N2CCCC2)n2c(nc3ccccc32)c1C#N	13.5
CCc1ccc2nc(Nc3nc4ccccc4c(=O)[nH]3)nc(C)c2c1	132.1*
COc1ccc(NC(=O)N(C)C[C@@H]2Oc3c(cccc3N(C)C)C(=O)N([C@H](C)CO)C[C@H]2C)cc1	-5.3
COc1cc(O)c2c(=O)cc(-c3ccc(OC)c(-c4c(O)cc(O)c5c(=O)cc(-c6ccc(O)cc6)oc45)c3)oc2c1	179.3*
Cc1ccc2nc(Nc3nc(CSc4nnc(C)s4)cc(=O)[nH]3)nc(C)c2c1	49.2
C[C@@H]1CN([C@H](C)CO)C(=O)Cc2cc(NC(=O)NC3CCCCC3)ccc2O[C@@H]1CN(C)Cc1ccc(Oc2ccccc2)cc1	130.9*
Cc1noc(C)c1S(=O)(=O)N(C)C[C@H]1Oc2ccc(NS(=O)(=O)c3cn(C)cn3)cc2CC(=O)N([C@@H](C)CO)C[C@@H]1C	-1.8
COC(=O)c1cc(O)cc(OC)c1C(=O)c1c(O)cc(C)cc1O	93.8*
COc1ccc(C2CC(=O)Nc3cc4c(cc32)OCO4)cc1 (stereo not given)	-11.0
Cc1occc1C(=O)Nc1ccc(F)c(F)c1	-7.9
CC1(C)CC(O)CC2(C)OC(=O)C=C12 (stereo not given)	3.3
COc1ccc([Si](C)(C)[C@@H]2[C@@H](CCn3cc([C@H](O)c4ccccc4)nn3)O[C@]3(C(=O)N(c4ccccc4)c4ccccc43)[C@H]2C)cc1	15.9
COc1ccc2c(c1)C(O)(CC(=O)c1ccc3ccccc3c1)C(=O)N2 (stereo not given)	-14.5

Source: PubChem BioAssay
